Inconclusive results are not listed. A number with no mark means an inactive call. The source made the active and inactive calls. Calls follow the shape of the dose curve; as a rule, active = well fitted curve in the direction sought with a large enough effect; inconclusive = small, poorly fitted or top-dose-only effect, or another doubt; inactive = no such curve, though single readings can be large; an effect the other way counts as inactive or inconclusive.
Potency is read from the fitted curve at half-maximal effect.

The first assay can be described thus: Quantitative High-Throughput drug screen in 47 multiple myeloma cell lines against the NCATS MIPE library collection: MOLP8_DSMZ cell viability assay (AID 1918977). Also: nearly all actives have a fitted effect of over 45% in size. The conditions noted are these: MOLP8 myeloma viability, CellTiter-Glo ATP luminescence, 48 h; series mostly up to 45.8 µM; viability (% of control): at the top concentration. A digest of the protocol: (§1)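 500 cells/well per myeloma line exposed to pinned MIPE 4.0 compounds for 48 h at 37 °C, 5% CO2. Viability read as ATP by CellTiter-Glo luminescence, normalised to DMSO-only (100%) and media-only (0%) wells.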
For orientation: Cellular ATP, detected with luciferase, serves as a proxy for viable cell number.
Turning to `CC1(C)CCC(CN2CCN(c3ccc(C(=O)NS(=O)(=O)c4ccc(NCC5CCOCC5)c([N+](=O)[O-])c4)c(Oc4cnc5[nH]ccc5c4)c3)CC2)=C(c2ccc(Cl)cc2)C1`, the Potency is 18.7 µM (active).
Take `O=C(Nc1cccc(Br)c1)c1cccc(S(=O)(=O)N2CCCCCC2)c1`: the “viability (% of control)” value is 68%.
Same read-out and setting: for `Nc1ncnc2c1ncn2[C@@H]1O[C@@H](CO)[C@H](O)[C@H]1O` the value was 106%.
For the molecule `CCCCCNC(=O)N1CCC(CN(Cc2ccc(Cl)cc2)Cc2ccc([N+](=O)[O-])s2)C1` (centres undefined), the Potency is 18.7 µM (active).
Still for that read-out and setting: with `Cc1cc(OCCCc2c(C(=O)O)n(Cc3cccnc3)c3c(-c4c(COc5ccc(N6CCN([S+](C)(=O)[O-])CC6)cc5)nn(C)c4C)cccc23)cc(C)c1Cl` the figure was 20.9 µM (active).
With `CN[C@@H](C)C(=O)N[C@H]1CN(C(=O)CC(C)C)CC[C@H]2CC[C@@H](C(=O)NC(c3ccccc3)c3ccccc3)N2C1=O`, the “viability (% of control)” value was 87.3%.
Take `Cc1ccc(F)c(NC(=O)Nc2ccc(-c3cccc4[nH]nc(N)c34)cc2)c1`: the Potency is 26.4 µM (active).
Consider `COc1cc2c(cc1OC)CN(CCc1ccc(NC(=O)c3cc(OC)c(OC)cc3NC(=O)c3cnc4ccccc4c3)cc1)CC2`, for which the “viability (% of control)” value was 83.8%.
Take `C[C@]12CCC3c4ccc(O)cc4CCC3C1CCC2=O` (some centres undefined): the Potency is 20.9 µM (active).
For `Cc1c(O)cccc1C(=O)N[C@@H](CSc1ccccc1)[C@H](O)CN1C[C@H]2CCCC[C@@H]2C[C@@H]1C(=O)NC(C)(C)C`, the Potency is 16.6 µM (active).

A further assay can be described thus: Quantitative High-Throughput drug screen in 47 multiple myeloma cell lines against the NCATS MIPE library collection: NCIH929_DSMZ cell viability assay (AID 1918978). Also: nearly all actives have a fitted effect of over 35% in size. The following applies: NCI-H929 myeloma viability, CellTiter-Glo ATP, 48 h; series mostly up to 45.8 µM; viability, % of control: at the top concentration. The method in brief:
as §1
As to `O=C(OCC#CCSc1nnc(-c2cccc3ccccc23)o1)c1cc2ccccc2s1`, the “viability, % of control” value is 94.4%.
As to `COCCOc1nc(-c2ccc(Cl)c(Cl)c2)n(-c2ccc(NC(=O)CCl)cc2)n1`, the Potency is 13.2 µM (active).
As to `COc1ccc2c(Oc3ccc(NC(=O)c4c(C)n(CC(C)(C)O)n(-c5ccccc5)c4=O)cc3F)ccnc2c1`, the Potency is 20.9 µM (active).
As for `CC1(C)CCC(CN2CCN(c3ccc(C(=O)NS(=O)(=O)c4ccc(NCC5CCOCC5)c([N+](=O)[O-])c4)c(Oc4cnc5[nH]ccc5c4)c3)CC2)=C(c2ccc(Cl)cc2)C1`, the Potency is 23.5 µM (active).
As to `Nc1ncnc2c1ncn2[C@@H]1O[C@@H](CO)[C@H](O)[C@H]1O`, the “viability, % of control” value was 119%.
For `CNC(=O)c1ccccc1Sc1ccc2c(C=Cc3ccccn3)n[nH]c2c1`, the Potency is 20.9 µM (active).
Take `O=C1NC(=O)C(=Cc2ccc3nccnc3c2)S1`: the Potency was 3.63 µM (active).
On to `CC(C)C(=O)Oc1ccc(CO)cc1[C@H](CCN(C(C)C)C(C)C)c1ccccc1`, for which the “viability, % of control” value was 71.3%.
With `Cc1ccccc1C(C(=O)NC1CCCCC1)N(C(=O)Cn1ccnc1C)c1cccc(F)c1` (centres undefined), the “viability, % of control” value was 106%.
In the case of `O=c1cc(CN2CCOCC2)occ1OCCCCCSc1ccnc2cc(C(F)(F)F)ccc12`, the Potency was 3.72 µM (active).
With `CC[C@H]1OC(=O)[C@H](C)[C@@H](O[C@H]2C[C@@](C)(OC)[C@@H](O)[C@H](C)O2)[C@H](C)[C@@H](O[C@@H]2O[C@H](C)C[C@H](N(C)C)[C@@H]2O)[C@](C)(O)C[C@@H](C)CN(C)[C@H](C)[C@@H](O)[C@]1(C)O`, the “viability, % of control” value is 127%.
With `Cc1cc(OCCCc2c(C(=O)O)n(Cc3cccnc3)c3c(-c4c(COc5ccc(N6CCN([S+](C)(=O)[O-])CC6)cc5)nn(C)c4C)cccc23)cc(C)c1Cl`, the Potency is 3.32 µM (active).
Regarding `CN[C@@H](C)C(=O)N[C@H]1CN(C(=O)CC(C)C)CC[C@H]2CC[C@@H](C(=O)NC(c3ccccc3)c3ccccc3)N2C1=O`, the Potency is 11.8 µM (active).
On the same count and under the same terms, for `COc1cc2c(cc1OC)CN(CCc1ccc(NC(=O)c3cc(OC)c(OC)cc3NC(=O)c3cnc4ccccc4c3)cc1)CC2` the value was 8.33 µM (active).
Regarding `CC(C)(C)COc1ccc(-n2cc(C(=O)O)cn2)cc1C#N`, the “viability, % of control” value was 109%.
`CCOC1OC(=O)C[C@H]1NC(=O)[C@@H]1CCCN1C(=O)[C@@H](NC(=O)c1ccc(N)c(Cl)c1)C(C)(C)C` (some centres undefined): the “viability, % of control” value was 120%.
Consider `CC(C)(Cc1ccc2ccccc2c1)NC[C@@H](O)COc1cccc(Cl)c1C#N`, for which the “viability, % of control” value is 122%.
`Cc1c(NC(=O)c2ccc(C(C)(C)C)cc2)cccc1-c1cn(C)c(=O)c(Nc2ccc(C(=O)N3CCOCC3)cc2)n1`: the Potency was 20.9 µM (active).
With `C=C1C(=O)OC2C=C(C)CCC=C(C)CCC12` (centres undefined), the Potency was 20.9 µM (active).

Values taken from PubChem BioAssay (NCATS).
